The target of assay [1] is Cytochrome P450 2C9 (Homo sapiens) (UniProt P11712). Briefly: Cytochrome P450 Family 2 Subfamily C Member 9 (CYP2C9) small molecule antagonists: luciferase reporter qHTS assay (AID 1671198). Also: potency is read from the fitted curve at half-maximal effect. As to activity change, negative = inhibition: series mostly up to about 120 µM. The gist of the method: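 CYP2C9 activity was measured with a P450-Glo proluciferin substrate. Enzyme–substrate mix was held with compound for 10 min at room temperature, then NADPH regeneration solution was added for 1 h at 37C. Luciferin product was read as luminescence.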
Sequence of Cytochrome P450 2C9 (Homo sapiens) (P11712 whole entry, looked up): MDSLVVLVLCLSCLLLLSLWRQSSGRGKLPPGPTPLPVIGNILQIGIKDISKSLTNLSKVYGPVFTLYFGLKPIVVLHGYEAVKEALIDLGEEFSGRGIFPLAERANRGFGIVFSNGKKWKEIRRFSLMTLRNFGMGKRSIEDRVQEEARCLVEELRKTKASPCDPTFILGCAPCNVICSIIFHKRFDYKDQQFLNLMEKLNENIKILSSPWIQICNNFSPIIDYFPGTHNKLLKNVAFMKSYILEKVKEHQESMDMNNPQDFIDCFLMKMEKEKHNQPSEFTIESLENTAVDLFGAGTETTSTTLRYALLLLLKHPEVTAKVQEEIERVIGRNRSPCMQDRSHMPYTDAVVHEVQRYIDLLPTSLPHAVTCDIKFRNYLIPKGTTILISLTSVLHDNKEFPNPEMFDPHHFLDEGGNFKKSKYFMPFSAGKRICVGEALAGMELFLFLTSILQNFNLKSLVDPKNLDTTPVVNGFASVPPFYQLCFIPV
On the technique in general: In a reporter assay the amount or activity of a reporter protein is the signal.

Assay [2] concerns the target Cytochrome P450 1A2 (Homo sapiens) (UniProt P05177). Briefly: Cytochrome P450 Family 1 Subfamily A Member 2 (CYP1A2) small molecule antagonists: luciferase reporter qHTS assay (AID 1671199). Also: potency is read from the fitted curve at half-maximal effect. As to activity change, negative = inhibition: series mostly up to about 120 µM. The method in brief:
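Steps: enzyme-substrate mix dispensed; test compounds and furafylline control pinned in; 10 min room temperature; NADPH regeneration solution added, 1 h; reaction stopped with luciferin detection reagent; luminescence read after 20 min.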

Assay [3] concerns the target Voltage-gated inwardly rectifying potassium channel KCNH2 (Homo sapiens) (UniProt Q12809). Briefly: Human Ether-a-go-go-Related Gene (hERG) channel small molecule antagonists: fluorescence cell-based qHTS assay (AID 1671200).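 Also: hERG-expressing U2OS cells given a thallium stimulus after FluxOR II dye loading; series mostly up to about 77 µM.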 The method in brief: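 Thallium served as the potassium surrogate; its influx into dye-loaded U2OS cells carrying the channel was measured by fluorescence over 2 min.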
(Block of hERG is tested as a sign of cardiac risk.)

In assay [4] the target is Cytochrome P450 3A4 (Homo sapiens) (UniProt P08684). Briefly: Cytochrome P450 Family 3 Subfamily A Member 4 (CYP3A4) small molecule antagonists: luciferase reporter qHTS assay (AID 1671201). Also: series mostly up to about 120 µM. The gist of the method:
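Relative luminescence units after 20 min with luciferin detection reagent served as read-out. Beforehand, CYP3A4 turned over a proluciferin substrate for 1 h at room temperature with NADPH regeneration, following 10 min compound preincubation.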

Inconclusive results are not listed. A number with no mark means an inactive call. Calls of active or inactive are those of the source. Calls follow the shape of the dose curve; as a rule, active = well fitted curve in the direction sought with a large enough effect in the repeat runs; inconclusive = weak or mixed curves; inactive = no such curve, though single readings can be large; an effect the other way counts as inactive or inconclusive.
% is scaled to controls: 0 for no effect and ±100 for the full control effect.
Also: nearly all actives have a fitted effect of over 50% in size.

Sequence of Cytochrome P450 1A2 (Homo sapiens) (P05177 whole entry, looked up): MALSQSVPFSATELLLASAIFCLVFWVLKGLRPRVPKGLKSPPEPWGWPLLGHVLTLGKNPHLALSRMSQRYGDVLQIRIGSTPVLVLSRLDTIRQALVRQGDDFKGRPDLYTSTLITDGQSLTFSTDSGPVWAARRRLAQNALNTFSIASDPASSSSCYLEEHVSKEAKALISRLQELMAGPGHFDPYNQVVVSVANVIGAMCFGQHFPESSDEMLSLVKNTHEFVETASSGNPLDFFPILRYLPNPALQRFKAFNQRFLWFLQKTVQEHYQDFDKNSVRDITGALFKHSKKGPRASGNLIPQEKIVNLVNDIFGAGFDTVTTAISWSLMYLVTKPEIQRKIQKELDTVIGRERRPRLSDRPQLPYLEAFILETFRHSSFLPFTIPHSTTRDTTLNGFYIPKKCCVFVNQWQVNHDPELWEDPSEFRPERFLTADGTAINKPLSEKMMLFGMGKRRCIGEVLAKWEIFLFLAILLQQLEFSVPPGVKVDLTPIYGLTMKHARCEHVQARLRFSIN
Sequence of Cytochrome P450 3A4 (Homo sapiens) (P08684 whole entry, looked up): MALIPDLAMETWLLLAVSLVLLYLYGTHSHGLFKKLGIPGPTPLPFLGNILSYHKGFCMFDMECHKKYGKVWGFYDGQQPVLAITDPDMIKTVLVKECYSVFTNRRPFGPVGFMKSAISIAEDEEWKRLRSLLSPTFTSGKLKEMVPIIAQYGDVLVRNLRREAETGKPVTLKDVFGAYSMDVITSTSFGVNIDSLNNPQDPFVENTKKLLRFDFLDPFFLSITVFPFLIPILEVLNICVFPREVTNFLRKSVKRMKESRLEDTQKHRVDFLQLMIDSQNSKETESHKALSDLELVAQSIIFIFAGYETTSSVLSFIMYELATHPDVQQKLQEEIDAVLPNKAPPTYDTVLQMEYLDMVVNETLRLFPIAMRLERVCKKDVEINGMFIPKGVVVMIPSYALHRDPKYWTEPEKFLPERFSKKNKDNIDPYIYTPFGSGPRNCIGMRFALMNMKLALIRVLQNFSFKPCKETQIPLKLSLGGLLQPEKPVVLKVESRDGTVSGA
Sequence of Voltage-gated inwardly rectifying potassium channel KCNH2 (Homo sapiens) (Q12809 whole entry, looked up): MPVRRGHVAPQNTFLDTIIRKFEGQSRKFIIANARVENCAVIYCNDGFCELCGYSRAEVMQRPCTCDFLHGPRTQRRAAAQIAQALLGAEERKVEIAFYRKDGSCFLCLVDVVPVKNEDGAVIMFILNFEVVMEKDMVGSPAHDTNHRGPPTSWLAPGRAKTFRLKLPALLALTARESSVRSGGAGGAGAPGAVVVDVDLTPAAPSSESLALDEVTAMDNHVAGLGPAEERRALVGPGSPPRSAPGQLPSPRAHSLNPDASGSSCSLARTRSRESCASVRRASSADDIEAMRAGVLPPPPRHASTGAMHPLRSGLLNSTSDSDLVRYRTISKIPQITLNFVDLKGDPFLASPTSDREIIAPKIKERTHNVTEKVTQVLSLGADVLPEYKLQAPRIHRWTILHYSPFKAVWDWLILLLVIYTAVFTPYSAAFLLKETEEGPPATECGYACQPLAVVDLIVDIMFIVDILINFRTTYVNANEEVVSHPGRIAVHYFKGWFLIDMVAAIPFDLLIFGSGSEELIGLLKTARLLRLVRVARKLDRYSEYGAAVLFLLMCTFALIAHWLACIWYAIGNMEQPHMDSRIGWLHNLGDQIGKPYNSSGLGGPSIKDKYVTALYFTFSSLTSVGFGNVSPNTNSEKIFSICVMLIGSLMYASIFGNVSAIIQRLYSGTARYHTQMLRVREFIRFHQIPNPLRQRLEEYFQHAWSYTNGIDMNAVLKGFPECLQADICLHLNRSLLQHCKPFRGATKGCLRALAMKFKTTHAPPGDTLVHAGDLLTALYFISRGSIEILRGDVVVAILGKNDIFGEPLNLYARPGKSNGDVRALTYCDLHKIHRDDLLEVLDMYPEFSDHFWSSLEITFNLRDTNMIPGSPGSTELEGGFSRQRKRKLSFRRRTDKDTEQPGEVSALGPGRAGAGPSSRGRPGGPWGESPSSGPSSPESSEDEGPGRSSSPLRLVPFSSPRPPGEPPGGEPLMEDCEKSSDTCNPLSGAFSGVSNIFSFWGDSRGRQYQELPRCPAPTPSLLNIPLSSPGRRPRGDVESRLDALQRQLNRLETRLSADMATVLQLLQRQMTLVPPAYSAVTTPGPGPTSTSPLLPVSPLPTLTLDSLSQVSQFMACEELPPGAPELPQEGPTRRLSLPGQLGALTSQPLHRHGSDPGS

For the molecule `O=S(=O)(O)CCN1CCN(CCO)CC1`, the Potency result in assay [1], in assay [2], in assay [3] and in assay [4] was “inactive” in each case.

For the molecule `C=C(C)C(=O)OCCN(CC)CC`, the Potency entry in assay [1], in assay [3] and in assay [4] was “inactive” each time. For the same molecule, the Potency in assay [2] is 35.5 µM (active).

Regarding `CCCCOC(=O)c1ccccc1`, the Potency entry in assay [1], in assay [2], in assay [3] and in assay [4] was “inactive” in each case.

In the case of `COc1ccc(C2CNC(=O)C2)cc1OC1CCCC1` (stereo not drawn), the Potency entry in assay [1], in assay [3] and in assay [4] was “inactive” in each case. In addition, the Potency in assay [2] is 13.8 µM (active).

For the molecule `COc1cc2c(cc1OC)C(=O)CC2`, the Potency result in assay [1], in assay [3] and in assay [4] was “inactive” throughout. The Potency in assay [2] was 27.5 µM (active).

For `C=CC(OCC)OCC`, the Potency result in assay [1], in assay [2], in assay [3] and in assay [4] was “inactive” each time.

As for `Cc1cccc(C)c1NC(=O)c1ccccc1C(=O)O`, the Potency result in assay [1], in assay [2], in assay [3] and in assay [4] was “inactive” in each case.

For the molecule `CCCCCCCCCC(C)=O`, the Potency entry in assay [1], in assay [2], in assay [3] and in assay [4] was “inactive” each time.

Regarding `C=C(C)C(=O)OCCOP(=O)(O)OCCOC(=O)C(=C)C`, the Potency result in assay [1], in assay [2], in assay [3] and in assay [4] was “inactive” each time.

Turning to `CC(C)OC(=O)CCCCC(=O)OC(C)C`, the Potency result in assay [1], in assay [2], in assay [3] and in assay [4] was “inactive” throughout.

Regarding `COc1cc(C(=S)N2CCOCC2)cc(OC)c1OC`, the Potency entry in assay [1], in assay [2], in assay [3] and in assay [4] was “inactive” throughout.

For `CC(S)C(=O)NCC(=O)O` (stereo not drawn), the Potency entry in assay [1], in assay [2], in assay [3] and in assay [4] was “inactive” in each case.

Consider `CC(=O)NCCCCCC(=O)O`, for which the Potency entry in assay [1], in assay [2], in assay [3] and in assay [4] was “inactive” each time.

Take `O=C(O)Cc1cn(-c2ccccc2)nc1-c1ccc(Cl)cc1`: the Potency in assay [1] is 5.49 µM (active). The Potency entry in assay [2], in assay [3] and in assay [4] was “inactive” throughout.

For the molecule `CCOc1cc([N+](=O)[O-])c(OCC)cc1N1CCOCC1`, the Potency in assay [1] is 7.96 µM (active); in assay [2], 1.78 µM (active). The Potency result in assay [3] and in assay [4] was “inactive” in each case.

Take `COc1nccnc1NS(=O)(=O)c1ccc(N)cc1`: the Potency result in assay [1], in assay [2], in assay [3] and in assay [4] was “inactive” throughout.

In the case of `CN1CCN(CC(=O)N2c3ccccc3C(=O)Nc3cccnc32)CC1`, the activity change, negative = inhibition is 2.89% [at 10.5 µM] in assay [1], 13.2% [at 10.5 µM] in assay [2], -0.112% [at 6.97 µM] in assay [3] and 4.83% [at 10.5 µM] in assay [4].

For `C[Si](C)=O`, the activity change, negative = inhibition was -9.3% [at 10.5 µM] in assay [1], -21% [at 10.5 µM] in assay [2], 1.17% [at 6.97 µM] in assay [3] and -1.04% [at 10.5 µM] in assay [4].

Take `CCCCCCCCSCC`: the Potency result in assay [1], in assay [2], in assay [3] and in assay [4] was “inactive” each time.

With `BrCc1cccc(Oc2ccccc2)c1`, the figures for the Potency in assay [1] and in assay [2] were 79.6 µM (active) and 39.9 µM (active), respectively. Besides, the Potency result in assay [3] and in assay [4] was “inactive” throughout.

Take `C=C(C)C(=O)OCCNC(C)(C)C`: the Potency result in assay [1], in assay [3] and in assay [4] was “inactive” throughout. For the same molecule, the Potency in assay [2] was 35.5 µM (active).

With `COP(=O)(OC)OC(c1ccc(Cl)cc1)P(=O)(OC)OC` (stereo not drawn), the Potency result in assay [1], in assay [2], in assay [3] and in assay [4] was “inactive” each time.

For the molecule `CC(C)(C)NC(N)=O`, the Potency entry in assay [1], in assay [3] and in assay [4] was “inactive” each time. Further, in assay [2], the Potency was 17.8 µM (active).

Regarding `Cc1ccc2ccc(Cl)cc2n1`, the Potency result in assay [1], in assay [3] and in assay [4] was “inactive” in each case. For the same molecule, the Potency in assay [2] was 15.5 µM (active).

Regarding `CN(C)C(=O)CNC(=O)Cc1ccccc1`, the Potency entry in assay [1], in assay [2], in assay [3] and in assay [4] was “inactive” throughout.

On to `CCCCCOC(=O)CCC`, for which the Potency entry in assay [1], in assay [2], in assay [3] and in assay [4] was “inactive” throughout.

In the case of `CCCOC(OCCC)OCCC`, the Potency entry in assay [1], in assay [2], in assay [3] and in assay [4] was “inactive” throughout.

As for `CCCCCCOC(=O)CC`, the Potency entry in assay [1], in assay [2], in assay [3] and in assay [4] was “inactive” in each case.

Take `O=C(O)c1cc(Cl)cc([N+](=O)[O-])c1Cl`: the Potency was 71 µM (active) in assay [1] and 39.9 µM (active) in assay [2]. Besides, the Potency entry in assay [3] and in assay [4] was “inactive” throughout.

Take `CC(=O)c1ccc2c(c1)Cc1ccccc1-2`: the values for the Potency in assay [1] and in assay [2] were 12.6 µM (active) and 1.79 µM (active), respectively. For the same molecule, the Potency entry in assay [3] and in assay [4] was “inactive” in each case.

In the case of `CC/C=C\CC1=C(C)CCC1=O`, the Potency entry in assay [1], in assay [3] and in assay [4] was “inactive” each time. Moreover, the Potency in assay [2] was 31.7 µM (active).

`CC(COC(C)(C)C)OCCCO` (stereo not drawn): the Potency entry in assay [1], in assay [2], in assay [3] and in assay [4] was “inactive” throughout.

For `CCC(C)(CCC(C)C)C(=O)O` (stereo not drawn), in assay [1], the Potency was 35.6 µM (active). For the same molecule, the Potency result in assay [2], in assay [3] and in assay [4] was “inactive” throughout.

On to `CC(=O)OC(C)OC(=O)C(C)c1ccc(-c2ccccc2)c(F)c1` (stereo not drawn), for which the Potency in assay [1] was 3.47 µM (active); in assay [2], 8.71 µM (active). For the same molecule, the Potency entry in assay [3] and in assay [4] was “inactive” throughout.

On to `CN(C)CCOCCO`, for which the Potency result in assay [1], in assay [2], in assay [3] and in assay [4] was “inactive” in each case.

For the molecule `CC(=O)Nc1ccc(S(=O)(=O)Cl)cc1`, the Potency result in assay [1], in assay [2], in assay [3] and in assay [4] was “inactive” throughout.

`CCC(CC)CO`: the Potency entry in assay [1], in assay [2], in assay [3] and in assay [4] was “inactive” in each case.

In the case of `CC(CO)c1ccccc1` (stereo not drawn), the Potency result in assay [1], in assay [2], in assay [3] and in assay [4] was “inactive” throughout.

Turning to `COc1ccc(Br)c(C)c1`, the Potency entry in assay [1], in assay [3] and in assay [4] was “inactive” in each case. In assay [2], the Potency was 32 µM (active).

`O=C(O)Cc1ccc(Cl)cc1Cl`: the Potency entry in assay [1], in assay [2], in assay [3] and in assay [4] was “inactive” throughout.

Take `CCOC(=O)[C@H](CCc1ccccc1)N[C@@H](C)C(=O)N1C(=O)N(C)C[C@H]1C(=O)O`: the Potency result in assay [1], in assay [2], in assay [3] and in assay [4] was “inactive” each time.

Take `OCCC(F)(F)C(F)(F)C(F)(F)C(F)(F)C(F)(F)C(F)(F)C(F)(F)C(F)(F)F`: the Potency result in assay [1], in assay [2], in assay [3] and in assay [4] was “inactive” each time.

Source of the values: PubChem BioAssay (Tox21).
